Over roughly 25,000 sequences, “ln(normalized median fluorescence intensity)” has its median near 6.7; the highest 2% begin near 10. The sample as a whole holds a higher share of the highest values than the screen did.
The sequences below were run on PfHDP1 homeodomain (GST-tagged) (assay: gcPBM binding intensity (ln(normalized median fluorescence intensity)); higher = stronger DNA binding).
Outline: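 The highest Masliner-normalised natural-log median intensity across replicate spots of either probe orientation is reported as binding intensity. GST-tagged P. falciparum DNA-binding domains expressed in E. coli were applied for 1 h to an Agilent 4 × 180k array of primer-extended double-stranded 36-bp intergenic genomic probes plus negative controls, and bound protein was detected with Alexa488 anti-GST antibody and scanned at 488 nm.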

| Sequence | gcPBM binding intensity (ln) |
| --- | --- |
| TTTAATTATTAAATGGTGCACTTGAAATATAAAAAT | 10.1 |
| TTTTTTTTTTTTTATACACACATTAAAATAAAAAAG [CACACA_site3946] | 6.74 |
| TATATAAATGGACACACACACACCTTATAATTATTA [CACACA_site6093] | 6.85 |
| ACGCTAATTATGTGCACACAAATTAAAGGTCTACAA [CACACA_site147] | 11.4 |
| TATAAACATTAAAGGTGTACAATTTAATTTCAATTT [XGTACX_site2944] | 6.28 |
| TTTTTTTTTTATTAATGTACAAGATATATAATGTTA [XGTACX_site4809] | 6.16 |
| AGTACATTATAGAATACACACCTATATATATATATA [CACACA_site4447] | 9.29 |
| ATATATTTATATATTGCACACAAAAAAAAAAAAAAA [CACACA_site8468] | 10.5 |
| AAAGAAATGAAATATACACACATACCTATATACATA [CACACA_site7817] | 6.63 |
| TATGCACCCAGACACACACACACAACTAAAAAATAA [CACACA_site2567] | 8.1 |
| GAATAAAAAATATATGTGCACATATAAACTTAAAAT [GTGCAC_site9554] | 10.7 |
| CAGACGCACGTATTTGCACACATTGCCACGTAATTA [CACACA_site3349] | 10.2 |
| CAAACAATTAAACAAACACACATATACATGTATATA [CACACA_site2060] | 6.54 |
| TCATATTATAAATAAATAAATAAATATATATATATA [CACACA_negctrl_site577] | 8.76 |
| TTTTTCCCCCTTTTTTTGATTTTTATCTTAATTCTA [TGCATGCA_negctrl_site287] | 5.85 |
| CAAAATATTTTTATAACACACATATATAGAATGTGC [CACACA_site1145] | 6.34 |
| AATTATAATTAATAGAGTACTGAATATATATATATA [XGTACX_site8683] | 8.9 |
| TATATATAATATTATACACACATATATGCATAATAT [CACACA_site54] | 7.56 |
| TTTAAAACCCTAAAAAAAAAAAAAAAAAAAAAAAAA [CACACA_negctrl_site1212] | 6.26 |
| AAAAAAAAAAAAAAATGTACATATATATATTATAAA [XGTACX_site518] | 6.33 |
| AATATTTATGGGTGCACACAAACATACATATATATA [CACACA_site3395] | 10 |
| CCTTTTTTTTTTTTATGTACTAAAATAAAATTAGAA [XGTACX_site5956] | 6.14 |
| AATAAAAAAAAATGCACACATATATATATATATATA [CACACA_site2421] | 9.87 |
| AGGATATGCAGACACACACACATATAGATTTATATA [CACACA_site7100] | 6.6 |

| Sequence | gcPBM binding intensity (ln) |
| --- | --- |
| ATTATGTTATTATTTTGTACACATAAATAATACGTT [XGTACX_site816] | 6.61 |
| ATATATATATATATATGTACATATTATTAATAATAT [XGTACX_site6667] | 9.32 |
| ATTAATAATGAGTTATGTACATACATATTTTAAGAT [XGTACX_site7543] | 6.75 |
| TTTTTTTTTTTTTGCACACACATATATAAATATATA [CACACA_site3949] | 9.41 |
| TGAACTCATAGGAAAACACACATATGGGTAATATAT [CACACA_site187] | 6.78 |
| TTTTTTAAAGTTTAAAGTACATATAAAAATATATAA [XGTACX_site5267] | 5.94 |
| AATTTTTTTTTTTTGTTGCACTTTTAGAGTTTTAAT [GTGCAC_site9519] | 7.37 |
| ATGATATATTTAATAGTGCACTAATTAAAATTATTA [GTGCAC_site9418] | 10.8 |
| AATTATTAGCGTGGTGTGCACAAAATTATGGACACA | 9.8 |
| AACAAATAAAAAAAAATAAAAATAAAAATAAAAAAA [XGTACX_negctrl_site451] | 6.36 |
| ATTTTATGAAATGTTGCACACAAAAAACAACATGTT [CACACA_site8408] | 9.69 |
| ATTGTGCACTTATATGCACACATTTTAGTTTTTTTT [CACACA_site2028] | 11.5 |
| CTAATCGTGCACAACTGTACATTTGTCAAGGGCAAT [XGTACX_site8662] | 10.8 |
| ATATATTTTTTAAACACACACATAAATATTTGTGTA [CACACA_site2879] | 6.8 |
| TGTTATTACTTTATATCATCTTAAAATAAGCATATT [CACACA_negctrl_site1501] | 6.26 |
| CATCAATGCTAATTATGTACTTACATAAATAACCCT [XGTACX_site968] | 6.52 |
| TATATTTTAATTTGAAGTACTAATATTTATTTATAT [XGTACX_site7458] | 6.14 |
| GTATTCATTCCTTGAGTGCAATTGCAATAAATAAAA | 10.7 |
| CTTTTAAATTATTTTTGTACATAATTATATATATAT [XGTACX_site4128] | 8.27 |
| CGTAAATTTTTTAAAAGTACAAAAAGATACGAGAAA [XGTACX_site8722] | 6.46 |
| CTTAAAAACAAAAATGCACACATAATAAGCATATGT [CACACA_site9149] | 9.58 |
| TTATTTTAAATTAACACATGCATAATATATGTATAT [TGCATGCA_site597] | 6.31 |
| TTTATTTTTAACAGTGCACACATAACTTAATTATAT [CACACA_site8681] | 9.52 |
| AGCTAAAATATTTTTGCACACGATTTTTTTTTTTTT [CACACA_site1140] | 9.82 |

| Sequence | gcPBM binding intensity (ln) |
| --- | --- |
| AAGGTATGATTAATCACACACATAAATATATATACA [CACACA_site2658] | 6.67 |
| TAAATGCACATATACACACACCCAATTTTAAGTTTT [CACACA_site7428] | 11.1 |
| ATATAATTAAAATGCTCACACACATAAAAAAAAATT [CACACA_site2148] | 8.58 |
| CCTAAATTATATTATGCACACTTAAAAATATATTTA [CACACA_site5861] | 9.95 |
| GCACACATATAATTAAACATATATTTGTATTATTTT [GTGCAC_negctrl_site327] | 6.5 |
| TTTTTTTTTTTTAATGCACACAATATATAATATGTA [CACACA_site3694] | 10.2 |
| TCTTCATAAAAATAAAGTACATTATATATATAAATA [XGTACX_site3775] | 6.37 |
| TTCTTTTTTCGACACACACACACAAGAAGATATATA [CACACA_site7456] | 7.11 |
| AACACATACATATATGCACACATTTTATTCCATTAT [CACACA_site2834] | 10.1 |
| TATATATTTTTATGCACACACAAAGAAAATTTTCCT [CACACA_site2863] | 10.8 |
| ATATATACATATAAATGTACATAATTATTATGCACA [XGTACX_site1261] | 9.09 |
| TATATATATATTTTTTGTACATATTATATAATATAC [XGTACX_site5187] | 8.42 |
| AAAAGGAGAAATATTGCACACGTGCAAAATGGTATG [CACACA_site4300] | 11 |
| CTTTTTTTTTTTTTTGCACACACATATATAAATATA [CACACA_site3950] | 10.6 |
| CAGATAAGATTTTGTGGTACTATTTATTAAATTAGA [XGTACX_site2644] | 6.06 |
| TACATATAATATATTGCACACGTCAGAATAATATAG [CACACA_site1744] | 10.3 |
| TTTTTTTCTCTCTCTACACACAAGGTTTAATTTAAA [CACACA_site1690] | 6.81 |
| TTAACAAATAAATGCACACATATATATAAATAATAT [CACACA_site28] | 9.43 |
| TTTTGAAGTAACAAATAAATAAATAAATATATAAAA [GTGCAC_negctrl_site517] | 6.53 |
| AAATAAAAGGTTGAGAGTACATTTTTGTGTATGTAT [XGTACX_site5547] | 6.49 |
| TATTTGAAAGCCAATTGTACTTTAGTTTTTGAAACA [XGTACX_site5542] | 5.98 |
| ATGATATACTTGAGTGTGCACAAACTATTACTTACA | 11 |
| TTTATTTATTATTAAAGTACTAAATTATATTATTAT [XGTACX_site2565] | 5.95 |
| TATATCTCATAGTATACACACACACCCACCCACATA [CACACA_site8513] | 7.7 |

| Sequence | gcPBM binding intensity (ln) |
| --- | --- |
| ATATATATAACAAAAGTGCATTAAGGGGATGCTATA | 8.66 |
| TTGTATTATATTGTATTATGTTTAAATGAAAAAAAA [CACACA_negctrl_site662] | 6.46 |
| CGTAATAAAAACAAATGTACATGACCTGGACAGGTT [XGTACX_site6560] | 6.4 |
| AATAGATTTTTATGCGTGCACACATTTAACAAAAAA | 10.3 |
| ATGTCTACAGTTTTTGCACACATATAAATAAAAAAA [CACACA_site3600] | 10.3 |
| TATAATTATTTTTTCACACATATGTATTTATATATA [CACACA_site4205] | 7.05 |
| TATCCTTATATTTGCACACACACACTAGAAAATGAA [CACACA_site4714] | 10.7 |
| AAACATAAAGAAAAAAAAAATATATATTTATTTATT [GTGCAC_negctrl_site357] | 6.33 |
| ATAAAATATAGGTATGCACACACATATACTTCTGTG [CACACA_site8398] | 8.84 |
| GCATCATTTATTTGCACACCTATTATATACTTTTTA [CACACA_site2098] | 10.7 |
| ATATTTTATGTAAAGGTGCAAAACAACATTAAAAAA | 9.97 |
| AAGTTTTCTTAAAATTGTACTTTTCAAAAATAATCT [XGTACX_site277] | 5.83 |
| ATCATATTTATGTTGGTGCATTATGCATGGATTTTA [GTGCAC_site9795] | 10.8 |
| ATTATCAATATGAAGGTGCATTTAAATAATATTTAC | 9.62 |
| TTCTGTATAATATAAAAACAAAAATTAAATTAAAAC [CACACA_negctrl_site81] | 6.43 |
| ATATATTTTTTGAATACACACATATTATCTGTAATA [CACACA_site4826] | 6.45 |
| AGGAACAATATATTTGCACACAAAAAATATATATTT [CACACA_site3316] | 10.4 |
| AAAAAAGAATTGTGCACACACAAAAAATGTTCATAA [CACACA_site1103] | 10.3 |
| AATATAAAAATGCACACACACAAAAAAAAAAAAAAA [CACACA_site6546] | 9.21 |
| TATAAAAATATATATATATATATATATATATATATA [TGCATGCA_negctrl_site541] | 9.32 |
| AAACAAATGTATATGTGTACTTATTTTTTTGTATGT [XGTACX_site7134] | 6.17 |
| CCCACAGACGGACACACACACACACCGACACATATA [CACACA_site4356] | 7.01 |
| TATATTATTCATTAAGCACACATTATTTTTATAATA [CACACA_site6056] | 6.36 |
| TTATTGTAAATATATGCATGTGCAAAATGAAAAAAA [TGCATGCA_site399] | 10.5 |
